Measured values as given in PubChem BioAssay AID2006 (Sanford-Burnham Center for Chemical Genomics, 2009).
About 1,000 (0.34%) of roughly 290,000 compounds were called active. This is one part of a sample in which actives are shown more often than they occur. Unmarked numbers belong to inactive results. Cut-off read from the data, not from the text of the source: active = inhibition above about 50% (passing the limit was not always enough); inconclusive = no clear call, values can overlap the other calls.

Target: SUMO-conjugating enzyme UBC9 (Homo sapiens) (UniProt P63279)
Sequence (P63279 whole entry, looked up): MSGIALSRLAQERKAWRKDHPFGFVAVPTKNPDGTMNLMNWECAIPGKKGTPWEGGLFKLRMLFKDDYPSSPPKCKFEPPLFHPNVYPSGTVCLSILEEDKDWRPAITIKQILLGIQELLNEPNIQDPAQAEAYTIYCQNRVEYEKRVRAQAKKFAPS
Assay: inhibitors of in vitro SUMOylation cascade, primary screen, biochemical, HTRF, uHTS (AID 2006)
Conditions: HTRF SUMOylation assay, SAE1/SAE2 + UBC9, in vitro; at 35 µM; stronger effect = higher value

SMILES | inhibition
Cc1cccc(N2C(=O)NC(=O)/C(=C\c3cnn(-c4ccccc4)c3)C2=O)c1 | -3.4%
CC(c1ccccc1)(c1ccccc1)c1ccncc1 | 4.4%
O=C1NC(=O)N(c2ccccc2)C(=O)/C1=C/c1ccc([N+](=O)[O-])s1 | 51.6% (active)
COc1cccc(N2C(=O)NC(=O)/C(=C\c3ccc([N+](=O)[O-])s3)C2=O)c1 | 41.7%
CC1CCC(N(C)C2CCN(C)CC2)CC1 (stereo not given) | 9.4%
